DT40 TDP1 CPT = qHTS for Inhibitors of human tyrosyl-DNA phosphodiesterase 1 (TDP1): qHTS in cells in presence of CPT; chicken DT40 Tdp1-/-;hTDP1 cells + 20 nM CPT, ATP luminescence, 48 h; Potency, µM (top dose mostly 46.2 µM), inactives show at the highest dose activity change, negative = growth inhibition, usual class: inhibitors; 12% of 420,000 active; note: potency is the fitted concentration of half-maximal effect; nearly all actives have a fitted effect of over 55% in size
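Chicken DT40 Tdp1-/- cells stably complemented with human TDP1 were seeded at 400 cells/well in medium containing 20 nM camptothecin, exposed to pin-transferred compounds, and grown at 37 °C for at least 48 hr. Viability was read as ATP luminescence.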
TDP1 cell noCPT = qHTS for Inhibitors of human tyrosyl-DNA phosphodiesterase 1 (TDP1): qHTS in cells in absence of CPT; DT40 Tdp1-/- hTDP1 cells, no CPT, ATP luminescence, 48 h; Potency, µM (top dose mostly 46.2 µM), inactives show at the top dose activity change, negative = growth inhibition, actives largely listed as inhibitors; AID 686978, 2013; 15% of 420,000 active; note: potency is the fitted concentration of half-maximal effect; nearly all actives have a fitted effect of over 55% in size
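Compound effects on proliferation are scored in DT40 Tdp1-/-;hTDP1 cells in the absence of CPT. ATP levels (CellTiter-Glo luminescence) are recorded after a ≥48 hr, 37 °C incubation.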
IL-1B inflam inh = qHTS for Inhibitors of Inflammasome Signaling: IL-1-beta AlphaLISA Primary Screen; THP-1 LPS/ATP IL-1B secretion, AlphaLISA, 16 h; stronger effect = lower value; activity change, % at 57.5 µM; 4.7% of 360,000 active; AID 743279, 2014; in the data active = activity change below about -50%; inconclusive = mostly about -30% to -49%
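THP-1 cells pretreated 1 hr with compounds (up to 57.5 uM final), then stimulated with LPS (250 ng/mL final) plus ATP (1.25 mM final); secreted IL-1B measured by AlphaLISA after 16 hr, decreased signal indicating inhibition.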
LDHA block = qHTS assay for inhibitors of human lactate dehydrogenase; L-lactate dehydrogenase A chain (Homo sapiens), P00338; purified LDHA, NADH/diaphorase-resazurin fluorescence; stronger effect = lower value; activity change, % (values are at about 110 or 230 µM); 0.15% of 480,000 active; in the data active = activity change below about -30%; inconclusive = mostly about -25% to -30%;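 note: plate controls were DMSO wells for no effect and wells without enzyme for full effect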
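Human LDH5 (2 nM) was incubated with 0.06 mM NADH and 0.2 mM pyruvate for 5 min at room temperature in Tris pH 7.4. Remaining NADH was coupled through diaphorase/resazurin, and resorufin fluorescence was read at 0 and 20 min.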
Gal4-VP16 FLuc = VP16 counterscreen qHTS for inhibitors of ROR gamma transcriptional activity; Drosophila S2 Gal4-VP16 UAS-luciferase, luminescence, 20 h; Potency, µM (top dose mostly 53.6 µM), inactives show top-dose activity, negative = inhibition, hits mostly inhibitors; 3.5% of 310,000 active;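 note: Gal4-VP16 expression switched on by copper sulfate through the metallothionein promoter; potency is the fitted concentration of half-maximal effect; nearly all actives have a fitted effect of over 50% in size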
RORgamma inh = qHTS for inhibitors of ROR gamma transcriptional activity; Nuclear receptor ROR-gamma (Mus musculus), P51450; Drosophila S2 Gal4-RORgamma UAS-luciferase reporter, 20 h; Potency, µM (highest dose often 53.6 µM), for inactives: at the highest dose activity change, negative = inhibition, most hits filed as inhibitors; 5.4% of 310,000 active; AID 2551, 2010; note: potency is the fitted concentration of half-maximal effect; nearly all actives have a fitted effect of over 60% in size
Target sequence (P51450 whole entry, looked up, the tested form may be a part): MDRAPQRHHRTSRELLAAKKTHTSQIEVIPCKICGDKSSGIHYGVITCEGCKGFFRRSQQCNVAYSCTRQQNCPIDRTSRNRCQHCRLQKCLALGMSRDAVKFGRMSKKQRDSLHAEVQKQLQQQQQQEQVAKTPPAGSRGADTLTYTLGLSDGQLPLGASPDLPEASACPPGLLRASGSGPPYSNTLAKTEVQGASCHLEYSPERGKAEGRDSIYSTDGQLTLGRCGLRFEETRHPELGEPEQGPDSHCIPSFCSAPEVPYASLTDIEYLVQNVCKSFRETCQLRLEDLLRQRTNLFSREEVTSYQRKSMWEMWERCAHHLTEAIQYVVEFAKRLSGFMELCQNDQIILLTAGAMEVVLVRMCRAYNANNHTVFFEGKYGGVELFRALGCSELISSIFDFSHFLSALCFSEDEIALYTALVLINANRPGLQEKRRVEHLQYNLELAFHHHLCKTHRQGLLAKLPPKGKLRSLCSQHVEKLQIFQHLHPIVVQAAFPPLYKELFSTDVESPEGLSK
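Luciferase reporter read in Schneider cells carrying Gal4-RORγ (mouse) and UAS-Photinus luciferase; cells given compound 1 h before 700 uM copper sulfate induction, then incubated 20 h at ambient temperature.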
An asterisk follows results filed as active; i = inactive; ? = inconclusive; . = no result shown; [ ] = remark or other dose. Compounds with a hit are over-represented: about 18% of the library has one in this group of screens. Unless noted, calls come from the whole dose curve; as a rule, active = well fitted curve in the direction sought with a large enough effect; inconclusive = small, poorly fitted or top-dose-only effect, or another doubt; inactive = no such curve, though single readings can be large; an effect the other way counts as inactive or inconclusive. Unless noted, % is set by controls: 0 for no effect and ±100 for the full control effect.

SMILES	DT40 TDP1 CPT	TDP1 cell noCPT	IL-1B inflam inh	LDHA block	Gal4-VP16 FLuc	RORgamma inh
COC(=O)c1ccc(OCc2cc(Br)ccc2OC)cc1	.	.	.	12.4	.	.
CC(=O)NC1=NN(C(C)=O)C(C)(c2ccc3ccccc3c2)S1 (stereo unspecified)	-26.8%	?	20.5	-4.7	-28.4%	-11.7%[10 µM]
Cc1c2cnn(CC(=O)N3CCN(c4ccc(F)cc4)CC3)c(=O)c2c(C)n1Cc1ccc(F)cc1	23.1µM*	7.31µM*	.	4.5	.	.
CC(=O)Nc1ccc(NC(=O)C2=C(c3ccccc3)SCCO2)cc1	.	.	.	0.0	.	.
C=CCOc1ccc(CNn2cn[nH]c2=S)cc1	-3.2%	-4.9%	5.7	-7.5	?	12.6µM*
CCN(Cc1ccccc1)C(c1cccs1)c1nnnn1C1CCCCC1 (stereo unspecified)	?	29.1µM*	-8.1	2.2	-20.6%	5.6%
CCCC(=O)N1N=C(c2ccc3c(c2)OCO3)CC1c1ccc2nccnc2c1 (stereo unspecified)	.	.	.	2.5	.	.
COc1cccc(-n2c(-c3cccc(S(=O)(=O)N(C)C)c3)n[nH]c2=S)c1	-2.0%	-4.7%	21.7	0.2	10.3%	-32.7%
O=C(NCc1ccco1)c1ccc2c(c1)N(Cc1ccc(Cl)cc1)CCS2	?	?	-60.2*	-10.8	-2.9%	26.4%
CCN(CC)CCn1c2ccccc2c2cnc(N)c(C#N)c21	?	20.6µM*	-103.7*	-4.4	-62.7%	0.178µM*
COc1ccc(C2/C=C\CC(NS(=O)(=O)c3ccc(C)cc3)CC(=O)N2Cc2ccccc2F)cc1 (stereo unspecified)	23.1µM*	?	-22.4	0.1	.	.
COc1cccc(CC(=O)Nc2ccc3nc(Nc4cccc(C(F)(F)F)c4)cc(C)c3c2)c1	?	18.4µM*	.	-0.6	.	.
CCN(CC)CCNC(=O)c1ccc2c(c1)N(Cc1ccccc1)C(=O)c1ccccc1S2=O (stereo unspecified)	?	?	.	1.5	.	.
Cc1c(C(=O)N(C)c2ccccc2)sc2nc3n(c(=O)c12)CCCC3	.	.	.	-6.2	.	.
COc1ccc2[nH]c3c(Cl)ncnc3c2c1	7.4%	?	?	-1.3	3.4%	?
Cc1ccccc1NC1(c2nnnn2-c2ccccc2C)CCCC1	.	.	.	-2.2	.	.
COc1ccc(NS(=O)(=O)c2ccc3[nH]c4c(c3c2)CCCC4)cc1OC	13µM*	14.6µM*	.	8.1	.	.
COc1cc2c(cc1Cl)/C(=C\CCN(C)C)c1ccccc1S2	18.4µM*	?	-102.6*	1.1	-5.1%	7.3%
C(=N\Nc1nc2ccccc2[nH]1)/c1ccccn1	?	20.6µM*	109.7	-1.2	1.12µM*	0.562µM*
Cc1ccc(CNS(=O)(=O)c2cc(-c3cc(C)no3)ccc2C)cc1	.	.	.	-0.5	.	.
CCC(C)NC(=O)Cn1ncc2c(C)n(Cc3ccc(F)cc3)c(C)c2c1=O (stereo unspecified)	23.1µM*	?	.	-1.9	.	.
CC(=O)c1ccc(N2CCN(C(=O)c3cc(-c4ccncc4)nc4ccc(Br)cc34)CC2)cc1	20.6µM*	20.6µM*	i	1.1	23.1%	26.4%
C=C(C)Cn1cnc2cc(C)c(C)cc21	-1.3%	-0.7%	-4.2	-13.1	-2.2%	11.2µM*
O=C(C[n+]1cccc2cccc(O)c21)c1ccc(F)cc1	7.08µM*	?	.	.	.	.
CCOc1ccc2c(c1)cc(C(=O)Nc1ccccc1OC)n2C	.	.	.	13.4	.	.
SMILES	DT40 TDP1 CPT	TDP1 cell noCPT	IL-1B inflam inh	LDHA block	Gal4-VP16 FLuc	RORgamma inh
COc1cc(/C=C2\NC(=S)N(C)C2=O)ccc1OCc1ccccc1F	-9.9%	-23.6%	0.4	-0.7	?	11.2µM*
CC(C)(C)c1ccc(C(=O)N/C(=C/c2cccs2)C(=O)NCc2ccco2)cc1	?	?	-68.3*	-0.9	-11.9%	-10.6%
N#Cc1ccc(CSc2ccccc2C(=O)NCCc2ccc3c(c2)OCCO3)cc1	.	.	.	-9.3	.	.
CCc1ccc2c(CN3CCCC3c3ccc(OC)cc3)cc(=O)oc2c1 (stereo unspecified)	.	.	.	4.1	.	.
C/C(=C\c1ccc(N)cc1)c1nc2ccccc2[nH]1	-12.2%	-4.4%	?	-7.9	1.7%	-22.4%
CC(C)[C@H](NC(=O)[C@@H](NC(=O)C1CC(=O)N(c2ccc(F)cc2)C1)C(C)C)C(=O)O (stereo partly specified)	.	.	.	3.6	.	.
O=C(c1ccoc1)N1CCC2(CC1)Oc1ccc(F)cc1C(=O)C21CC(c2ccccc2)=NO1 (stereo unspecified)	?	?	-20.3	-8.4	-18.1%	-1.9%
S=c1[nH]nc(Cc2cccc3ccccc23)n1-c1ccccc1	?	?	16.8	-3.3	7.08µM*	3.16µM*
O=C(NCCNc1ncccn1)NCc1ccccc1	.	.	.	9.2	.	.
COC(=O)[C@]12CCCCC=C1N(CCc1ccc(OC)c(OC)c1)C(=O)[C@H](CC(=O)NCc1cccs1)C2	20.6µM*	16.4µM*	-29.2	1.8	.	.
Cn1nnnc1-c1cccc(NCC(=O)NC2(C#N)CCCCC2)c1	.	.	.	-14.9	.	.
CN(N=O)c1ccc(/C=C/c2ccccc2)cc1	?	-16.9%	.	-5.4	.	.
CCOc1ccc(S(=O)(=O)Nc2ccc(C(=O)NCC3(N4CCCCC4)CCCCC3)cc2)cc1	?	20.6µM*	-10.0	-1.1	.	.
NC(Cc1ccccc1)c1csc(Nc2ccc(C(=O)NCCO)cc2)n1 (stereo unspecified)	?	?	-18.6	-7.2	.	.
CCOC(=O)N1CCN(C(=O)C[C@@H]2C[C@@]3(C(=O)OCC)CCCC=C3N(Cc3ccc(Cl)cc3Cl)C2=O)CC1	20.6µM*	23.1µM*	-27.6	4.1	.	.
